High-throughput results from PubChem.
An excerpt weighted towards active compounds, which were near 1.8% of everything screened.
GLP1R cytotox: qHTS of GLP-1 Receptor Inverse Agonists: Cytotox Screen; HEK293 cAMP-luciferase reporter cells, luminescence, 24 h; Potency, µM (highest dose often 38.3 µM), for the others: top-dose activity change, negative = inhibition, actives largely listed as inhibitors; hit rate 0.13% among 410,000;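 also: loss of luciferase light is scored as toxicity; potency is read from the fitted curve at half-maximal effect; % is scaled to controls: 0 for no effect and ±100 for the full control effect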
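Seeding density was 200 cells/uL; after overnight-length (12 h) culture, 23 nL compounds went on for 24 h at 37 °C. Readout used a luciferase detection reagent, luminescence taken after 12 min at room temperature.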
GLP1R inv ag: qHTS of GLP-1 Receptor Inverse Agonists (Inhibition Mode). Glucagon-like peptide 1 receptor (Homo sapiens), P43220. HEK293 GLP-1R CRE-luciferase, luminescence, 24 h; GLP-1R form is constitutively active. Potency, µM (doses to about 38.3 µM), without a hit: top-dose activity change, negative = inhibition, usual class: inhibitors. hit rate 1.6% among 410,000; also: potency is read from the fitted curve at half-maximal effect; % is scaled to controls: 0 for no effect and ±100 for the full control effect; nearly all actives have a fitted effect of over 55% in size
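Constitutively active GLP-1R drives a cAMP-responsive luciferase in stably transfected HEK293 cells; test compounds are added after overnight (12 h) attachment and left 24 hr, and signal loss in luminescence marks inhibition.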
PTHR1 agonist: qHTS for PTHR1 Agonists: Primary Screen; Parathyroid hormone/parathyroid hormone-related peptide receptor (Homo sapiens), Q03431; HEK293 GP2 PTHR1 cells, GloSensor cAMP luminescence, 1 h; Potency, µM (series often up to 115 µM), for inactives: top-dose activation, usual class: activators; hit rate 0.075% among 410,000; AID 743266, 2014; also: potency is read from the fitted curve at half-maximal effect; nearly all actives have a fitted effect of over 55% in size
Target sequence (Q03431 whole entry, looked up): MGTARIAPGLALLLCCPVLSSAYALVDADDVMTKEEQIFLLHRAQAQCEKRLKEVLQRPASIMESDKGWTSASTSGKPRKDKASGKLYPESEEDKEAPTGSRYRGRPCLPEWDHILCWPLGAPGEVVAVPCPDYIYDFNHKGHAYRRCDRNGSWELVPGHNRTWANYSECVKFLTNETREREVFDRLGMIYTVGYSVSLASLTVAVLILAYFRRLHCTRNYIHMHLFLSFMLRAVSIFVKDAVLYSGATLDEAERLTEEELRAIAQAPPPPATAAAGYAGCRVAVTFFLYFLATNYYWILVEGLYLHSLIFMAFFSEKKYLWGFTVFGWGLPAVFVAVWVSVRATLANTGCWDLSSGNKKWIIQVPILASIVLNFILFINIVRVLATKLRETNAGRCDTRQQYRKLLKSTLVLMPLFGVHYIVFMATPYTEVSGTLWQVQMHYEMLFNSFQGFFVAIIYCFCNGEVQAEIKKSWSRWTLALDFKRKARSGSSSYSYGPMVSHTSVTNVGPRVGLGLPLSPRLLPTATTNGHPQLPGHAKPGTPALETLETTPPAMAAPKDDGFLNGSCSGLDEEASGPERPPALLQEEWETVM
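HEK-293-derived GP2 cells expressing PTHR1 and a GloSensor cAMP reporter, 3,000/well, plated overnight, given luciferin plus IBMX (each 0.5 mM as added) for 1 h at 37 °C, then compound for 1 h at 37 °C. Luminescence was read after 15 min at room temperature.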
TSHR antagonist: Antagonists of the Thyroid Stimulating Hormone Receptor: HTS campaign | Thyrotropin receptor (Homo sapiens), P16473 | TSHR-expressing cells, TSH-stimulated cAMP HTRF, 2 h; stronger effect = lower value | activity change, negative = inhibition, % at 11.5 µM | hit rate 0.2% among 330,000 | AID 504810, 2011;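 active = activity change below a set negative limit, meaning inhibition stronger than a set level, cut at about -70% in these data; inconclusive = activity change between two set negative limits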; also: % is scaled to controls: 0 for no effect and ±100 for the full control effect
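Read-out is FRET at 665 nm (cryptate excitation 337 nm) from a cryptate-tagged anti-cAMP antibody, competed by cell cAMP against cAMP-d2. Compounds are tested on freshly harvested TSHR cells challenged with 4nM TSH (EC80) for 2 hours at 37 deg C.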
GLP-1R agonist: qHTS of GLP-1 Receptor Agonists. Glucagon-like peptide 1 receptor (Homo sapiens), P43220. HEK293 GLP-1R CRE-luciferase, luminescence, 4-6 h; cells express a hypersensitive GLP-1R form. Potency, µM (series often up to 45.6 µM), without a hit: at the top dose activation, usual class: activators. hit rate 0.007% among 380,000. AID 624172, 2012; also: potency is read from the fitted curve at half-maximal effect; % of control where 0% means no effect
An asterisk follows results filed as active; i = inactive; ? = inconclusive; . = not tested or not shown; [ ] = dose if it differs, or a comment. Unless noted, calls follow the shape of the dose curve; as a rule, active = well fitted curve in the direction sought with a large enough effect; inconclusive = small, poorly fitted or top-dose-only effect, or another doubt; inactive = no such curve, though single readings can be large; an effect the other way counts as inactive or inconclusive.

SMILES | GLP1R cytotox | GLP1R inv ag | PTHR1 agonist | TSHR antagonist | GLP-1R agonist
CCOC(=O)c1ccc(NC(=O)CSc2cn(CC(=O)N3CCCC3)c3ccccc23)cc1 | -4.2% | -19.3% | i | . | .
COc1ccccc1NC(=O)CN1C(=O)CC(c2ccc(C)c(C)c2)=Nc2ccccc21 | -11.2% | 10µM* | -11.6% | . | .
O=C(NC1CCCC1)c1cc(COc2ccc3ncccc3c2)on1 | -2.1% | -12.0% | -27.7% | -18.1 | 4.4%
O=C(CC1N=C2c3ccccc3N=C(SCc3ccccc3Cl)N2C1=O)NCc1cccs1 (centres undefined) | 52.7% | -28.4% | i | . | .
CCN(Cc1nc(-c2ccccc2)no1)C(=O)COc1cccc(OC)c1 | 13.9% | 1.78µM* | -14.7% | 43.9 | 13.7%
COCCCNC(=O)Cn1nc(N2CCN(c3ccccc3)CC2)ccc1=O | 20.7% | 9.9% | 11.1% | . | .
CC1(C)O[C@@H]2C[C@H]3[C@@H]4CCC5=CC(=O)C=C[C@]5(C)[C@H]4C(O)C[C@]3(C)[C@]2(C(=O)CO)O1 (some centres undefined) | . | . | . | . | -6.1%
CCCN1CCC(N(CCc2ccccc2)Cc2ccccc2)CC1 | -5.4% | ? | i | -8.3 | 7.9%
O=C(c1cn(-c2ccccc2)nc1-c1cccs1)N(CCO)Cc1ccccc1 | -8.0% | 11.2µM* | i | -5.6 | 17.2%
Clc1ccc(OCCN2CCCCC2)cc1Cl | -6.2% | -26.6% | -11.3% | 2.1 | 7.9%
CNC[C@@H]1CC[C@@H](N)[C@@H](O[C@H]2[C@H](O)[C@@H](O[C@H]3OC[C@](C)(O)[C@H](NC)[C@H]3O)[C@H](N)C[C@@H]2N)O1 | . | . | . | . | 22.1%
O=C1OC2(c3ccccc31)c1cc(I)c(O)c(I)c1Oc1c2cc(I)c(O)c1I | . | . | . | -113.8* | -6.2%
CN(C)c1ccc(CN(Cc2ccco2)C(=O)c2ccco2)cc1 | -3.1% | 11.2µM* | -8.3% | 18.5 | -4.5%
CCOc1ccccc1NC(=O)c1nc(S(=O)(=O)Cc2ccccc2)ncc1Cl | -24.3% | -25.8% | -49.1% | -74.9* | -8.5%
Cc1nc(-c2cccnc2)sc1CCNS(=O)(=O)c1ccc(F)cc1 | 1.7% | 15.6% | i | . | -7.5%
CCN(CC)c1ccc(NC(=O)C2CCCC2)cc1 | -3.1% | -13.9% | -3.9% | -13.4 | 2.7%
Cc1cc(=O)n2nc(N(C)CC(=O)NCc3ccccc3C)sc2n1 | 0.4% | 10.7% | i | . | .
Cc1ccc(-c2nc3nc(C)cc(Nc4ccccc4O)n3n2)cc1 | 0.3% | -10.1% | -9.1% | . | 26.5%
O=C(Nc1ccc(F)cc1)c1cccnc1NCCc1ccccc1 | -5.9% | ? | i | -2.9 | 5.7%
Cc1ccccc1Cn1c(CN2CCC(C(=O)NCCc3ccccc3)CC2)cc2ccccc21 | 1.9% | 11.2µM* | -17.7% | . | .
Cn1ccc2cc(-c3ccc4ncnc(NCc5cccnc5)c4c3)ccc21 | . | . | . | 0.0 | .
COCC1=C(C(=O)OC(C)OC(=O)OC(C)C)N2C(=O)C(NC(=O)/C(=N\OC)c3csc(N)n3)C2SC1 (centres undefined) | . | . | . | . | -6.0%
C=CCN(c1ccccc1Cl)S(=O)(=O)c1cccc(C(=O)NCCc2ccc(OC)cc2)c1 | -3.8% | 4.47µM* | i | -47.9 | -3.1%
CCNC(=O)C1CCN(Cc2cc3ccccc3n2Cc2ccc(C)cc2)CC1 | 7.5% | -8.7% | i | . | .
CN(C)c1ccc(NC(=O)CSC2=Nc3ccccc3C3=NC(CCC(=O)NCc4cccs4)C(=O)N23)cc1 (centres undefined) | -0.2% | 5.62µM* | i | . | .
SMILES | GLP1R cytotox | GLP1R inv ag | PTHR1 agonist | TSHR antagonist | GLP-1R agonist
CCc1ccc(NC(=O)Cn2nnc(C(=O)Nc3ccc(F)cc3)c2N)cc1 | -5.1% | 0.7% | -1.2% | . | .
Cn1ncc2c(=S)nc(Cl)[nH]c21 | ? | 10µM* | i | . | 3.9%
Cc1cccc(OC(=O)CSc2nnc(CNC(=O)c3ccccc3)o2)c1C | 0.5% | -8.3% | -43.3% | . | .
COc1cc(NC(=O)c2cc(C3CC3)nc3c2c(C)nn3-c2ccc(C)cc2)cc(OC)c1 | 6.7% | -9.4% | i | . | .
CSc1ccc(-c2nc3cccc(C)n3c2Nc2ccc3c(c2)OCO3)cc1 | 3.5% | 10µM* | -23.5% | . | .
CCN(Cc1ccccc1)C(=O)c1ccc(CS(=O)c2ccccc2C)o1 (centres undefined) | -6.1% | 10µM* | i | -5.1 | -1.3%
Cc1ccc(C(C(=O)NC2CCCC2)N(C(=O)Cc2cccs2)c2ccc3c(c2)OCCO3)cc1 (centres undefined) | -27.1% | 10µM* | i | 13.2 | -1.1%
COc1ccc(S(=O)(=O)NCC(c2ccco2)N2CCc3ccccc32)cc1 (centres undefined) | -6.6% | 6.31µM* | -30.1% | -5.8 | -0.6%
O=C(OCCc1cc2ccccc2c(=O)o1)c1ccccc1C(F)(F)F | 4.3% | ? | -18.8% | -71.2* | 8.9%
CCOc1ccc(CCNC(=O)c2nn(C)c3c2CSc2ccc(C)cc2-3)cc1OCC | 19.1% | 10µM* | -36.5% | . | .
c1ccc(NN(Cc2ccccn2)c2ccccc2)cc1 | 25.8% | ? | -36.3% | . | 5.4%
COc1cccc2c1C1COC3C4CC(C(=O)O)C(C(C2)N13)N4C (centres undefined) | ? | 3.98µM* | i | . | -6.5%
CC(C)N(C(=O)CSc1nc2ccccc2n1Cc1ccc(F)cc1)C(C)C | ? | 2.82µM* | -8.1% | -21.0 | 3.7%
CC(C)(C)OC(=O)N(Cc1ccccc1)Cc1ccccc1OCc1ccc(NC(=O)C2CCC2)cc1 | -17.8% | 2.82µM* | -21.7% | . | -1.8%
CC(C)CNC(=O)C1CCN(c2ccc(S(=O)(=O)N3CCOCC3)cc2)CC1 | 12.4% | 5.4% | i | -77.4* | -3.3%
Cn1c2ccccc2c(=O)c2cc(C#CC3(O)CCCCC3)ccc21 | -1.2% | 1µM* | -93.1% | 10.7 | -4.9%
COc1ccccc1C1c2ccc3ccccc3c2Oc2ncn(CCN(C)C)c(=N)c21 (centres undefined) | ? | 2.82µM* | i | -2.9 | 21.7%
Cc1ccc(Nc2nc3ccccc3s2)cc1 | 2.2% | -15.7% | -18.1% | -5.7 | -5.9%
CCCn1c(C(C)Nc2nc(-c3ccc(C)cc3)cs2)nc2ccccc21 (centres undefined) | ? | 11.2µM* | 16.4% | -11.7 | 6.0%
Cc1ccccc1OCC(=O)NCCN(C)C | 0.3% | 0.3% | 21.2%[57.5 µM] | -3.9 | -3.3%
CCN(CC)S(=O)(=O)c1cc(NC(=O)NCCCl)ccc1C | -10.5% | -16.6% | i | -71.2* | -1.5%
